Test results from PubChem BioAssay (Tox21).
Inconclusive results are not listed. The source made the active and inactive calls. Calls follow the shape of the dose curve; as a rule, active = well fitted curve in the direction sought with a large enough effect in the repeat runs; inconclusive = weak or mixed curves; inactive = no such curve, though single readings can be large; an effect the other way counts as inactive or inconclusive.

Key:
[1] = A CellTox Green Cytotoxicity Assay to monitor cytotoxicity in HEK293 cells - 40 hour (AID 1224871); also: nearly all actives have a fitted effect of over 45% in size; also: potency is read from the fitted curve at half-maximal effect
Procedure, shortened: (§1)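 Dead-cell fluorescence measured kinetically: asymmetric cyanine dye, HEK293, 600 cells/well, 5 h settle, 23 nL cpd/DMSO, 37 C, reads 0–40 h every 8 h.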

[2] = qHTS RealTime-Glo MT Cell Viability Assay in HEK293 cells - 16 hour (AID 1224872); also: nearly all actives have a fitted effect of over 50% in size; also: potency is read from the fitted curve at half-maximal effect
Procedure, shortened: (§2)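 Homogeneous bioluminescent viability format in HEK293 cells (600 cells/well). Following 5 h at 37 C/5% CO2, 23 nL compound was pintooled; the signal was measured repeatedly during 40 h incubation.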

[3] = qHTS RealTime-Glo MT Cell Viability Assay in HepG2 cells - 8 hour (AID 1224873); also: nearly all actives have a fitted effect of over 55% in size
Procedure, shortened: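 Real-time viability: cells seeded at 600 per well together with NanoLuc and cell-permeant prosubstrate, compounds added after 5 h incubation. Luminescence tracked at 0, 8, 16, 24, 32 and 40 h of exposure.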

[4] = qHTS RealTime-Glo MT Cell Viability Assay in HEK293 cells - 40 hour (AID 1224874); conditions: RealTime-Glo luminescence; max response: active compounds read low; also: nearly all actives have a fitted effect of over 50% in size; also: potency is read from the fitted curve at half-maximal effect
Procedure, shortened: (§3)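 600 HEK293 cells per well, dispensed already mixed with RealTime-Glo MT reagents. Compound dosing came 5 h later. The same wells were read for luminescence at 0, 8, 16, 24, 32 and 40 h of exposure at 37 C.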

[5] = A CellTox Green Cytotoxicity Assay to monitor cytotoxicity in HEK293 cells - 24 hour (AID 1224875); also: nearly all actives have a fitted effect of over 45% in size; also: potency is read from the fitted curve at half-maximal effect
Procedure, shortened: as §1

[6] = A CellTox Green Cytotoxicity Assay to monitor cytotoxicity in HepG2 cells - 16 hour (AID 1224876); also: nearly all actives have a fitted effect of over 45% in size
Procedure, shortened: (§4)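 First, HepG2 cells (600/well) mixed with reagent were plated; second, after 5 h at 37 C they received compounds via pintool; third, fluorescence was measured at 0 h through 40 h at 8 h intervals.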

[7] = A CellTox Green Cytotoxicity Assay to monitor cytotoxicity in HepG2 cells - 24 hour (AID 1224878); also: nearly all actives have a fitted effect of over 45% in size; also: potency is read from the fitted curve at half-maximal effect
Procedure, shortened: as §4

[8] = A CellTox Green Cytotoxicity Assay to monitor cytotoxicity in HepG2 cells - 40 hour (AID 1224879); also: nearly all actives have a fitted effect of over 40% in size
Procedure, shortened: as §4

[9] = qHTS RealTime-Glo MT Cell Viability Assay in HEK293 cells - 0 hour (AID 1224880)
Procedure, shortened: as §3

[10] = A CellTox Green Cytotoxicity Assay to monitor cytotoxicity in HEK293 cells - 32 hour (AID 1224881); also: nearly all actives have a fitted effect of over 40% in size; also: potency is read from the fitted curve at half-maximal effect
Procedure, shortened: as §1

[11] = A CellTox Green Cytotoxicity Assay to monitor cytotoxicity in HepG2 cells - 0 hour (AID 1224882); also: nearly all actives have a fitted effect of over 35% in size
Procedure, shortened: as §4

[12] = A CellTox Green Cytotoxicity Assay to monitor cytotoxicity in HepG2 cells - 32 hour (AID 1224883); also: nearly all actives have a fitted effect of over 50% in size
Procedure, shortened: as §4

[13] = A CellTox Green Cytotoxicity Assay to monitor cytotoxicity in HEK293 cells - 8 hour (AID 1224884); also: nearly all actives have a fitted effect of over 35% in size
Procedure, shortened: as §1

[14] = qHTS RealTime-Glo MT Cell Viability Assay in HepG2 cells - 16 hour (AID 1224885); also: nearly all actives have a fitted effect of over 50% in size
Procedure, shortened: (§5)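 Cell number in HepG2 cultures estimated from NanoLuc luminescence generated by metabolic reduction of a prosubstrate by living cells. The homogeneous, nonlytic format allowed repeated reads at 0, 8, 16, 24, 32 and 40 h of compound exposure.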

[15] = qHTS RealTime-Glo MT Cell Viability Assay in HEK293 cells - 24 hour (AID 1224886); also: nearly all actives have a fitted effect of over 50% in size; also: potency is read from the fitted curve at half-maximal effect
Procedure, shortened: as §2

[16] = qHTS RealTime-Glo MT Cell Viability Assay in HEK293 cells - 8 hour (AID 1224887)
Procedure, shortened: as §3

[17] = A CellTox Green Cytotoxicity Assay to monitor cytotoxicity in HEK293 cells - 16 hour (AID 1224888); also: nearly all actives have a fitted effect of over 35% in size; also: potency is read from the fitted curve at half-maximal effect
Procedure, shortened: as §1

[18] = qHTS RealTime-Glo MT Cell Viability Assay in HepG2 cells - 0 hour (AID 1224889); also: nearly all actives have a fitted effect of over 50% in size
Procedure, shortened: as §5

[19] = A CellTox Green Cytotoxicity Assay to monitor cytotoxicity in HepG2 cells - 8 hour (AID 1224890); also: nearly all actives have a fitted effect of over 45% in size
Procedure, shortened: as §4

[20] = qHTS RealTime-Glo MT Cell Viability Assay in HepG2 cells - 32 hour (AID 1224877); also: nearly all actives have a fitted effect of over 55% in size
Procedure, shortened: as §5
% is scaled to controls: 0 for no effect and ±100 for the full control effect.

Oc1c(Cl)cccc1Cl
inactive: Potency [1] | Potency [2] | Potency [3] | max response [4] 0.323% | Potency [5] | Potency [6] | Potency [7] | Potency [8] | outcome [9] | Potency [10] | outcome [11] | Potency [12] | Potency [13] | Potency [14] | Potency [15] | Potency [16] | Potency [17] | Potency [18] | Potency [19]

CN/C(=N\[N+](=O)[O-])NCC1CCOC1 (stereo not given)
inactive: Potency [1] | Potency [2] | Potency [3] | max response [4] 4.22% | Potency [5] | Potency [6] | Potency [20] | Potency [7] | Potency [8] | outcome [9] | Potency [10] | outcome [11] | Potency [12] | Potency [14] | Potency [15] | Potency [16] | Potency [17] | Potency [19]

Cc1cccc(C#N)c1
inactive: Potency [1] | Potency [2] | Potency [3] | max response [4] 6.99% | Potency [5] | Potency [6] | Potency [7] | Potency [8] | outcome [9] | Potency [10] | outcome [11] | Potency [12] | Potency [13] | Potency [14] | Potency [15] | Potency [16] | Potency [17] | Potency [18]

CC(C)CC(N(C)C)C1(c2ccc(Cl)cc2)CCC1 (stereo not given)
active: Potency [1] 23.9 µM | Potency [5] 23.9 µM | Potency [10] 23.9 µM | Potency [17] 21.3 µM
inactive: Potency [2] | Potency [3] | max response [4] -6.91% | outcome [9] | outcome [11] | Potency [14] | Potency [15] | Potency [18] | Potency [19]

COc1cccc2c1cc([N+](=O)[O-])c1c(C(=O)O)cc3c(c12)OCO3
active: Potency [2] 12.3 µM | Potency [4] 2.19 µM | Potency [7] 21.9 µM | Potency [15] 3.09 µM
inactive: Potency [1] | Potency [3] | Potency [5] | Potency [6] | Potency [10] | outcome [11] | Potency [13] | Potency [14] | Potency [16]

CC1=NNC(=O)N(/N=C/c2cccnc2)C1
inactive: Potency [1] | Potency [2] | Potency [3] | max response [4] 3.94% | Potency [5] | Potency [6] | Potency [20] | Potency [7] | Potency [8] | outcome [9] | Potency [10] | outcome [11] | Potency [12] | Potency [14] | Potency [15] | Potency [16] | Potency [18] | Potency [19]

CC(C)(C)NCC(O)c1cc(Cl)c(N)c(Cl)c1 (stereo not given)
inactive: Potency [1] | Potency [2] | Potency [3] | max response [4] 2.03% | Potency [5] | Potency [6] | Potency [20] | Potency [7] | Potency [8] | outcome [9] | Potency [10] | Potency [12] | Potency [14] | Potency [15] | Potency [16] | Potency [17] | Potency [18]

COC(=O)COc1ccc(Cl)cc1Cl
inactive: Potency [1] | Potency [2] | Potency [3] | max response [4] 0.13% | Potency [5] | Potency [6] | Potency [20] | Potency [7] | Potency [8] | outcome [9] | Potency [10] | outcome [11] | Potency [12] | Potency [14] | Potency [15] | Potency [16] | Potency [17] | Potency [18] | Potency [19]
